Experimental findings from PubChem BioAssay (NCATS) are described below.

Values joined by “and” are separate entries in the source; they are usually repeats but may differ in a detail not shown here. Equal values may be shown once. Unmarked numbers belong to inactive results. Results filed as inconclusive are left out. Active and inactive are the calls of the source. Unless noted, calls follow the shape of the dose curve; as a rule, active = well fitted curve in the direction sought with a large enough effect; inconclusive = small, poorly fitted or top-dose-only effect, or another doubt; inactive = no such curve, though single readings can be large; an effect the other way counts as inactive or inconclusive.

A short description of test [1]: qHTS assay for small molecule agonists of the antioxidant response element (ARE) signaling pathway measured by Nrf2-dependant transcriptional activity (AID 720636; active = well fitted curve in the direction sought with a large enough effect in the repeat runs; an effect the other way counts as inactive or inconclusive; also: % of control where 0% means no effect). As to conditions: ARE-luc HepG2, Nrf2 luciferase reporter, 16 h; series mostly up to 92.4 µM. The procedure, abridged: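 Cells: ARE-luc HepG2 with Nrf2-responsive luciferase. Medium contained 1% dialyzed FBS. Compound exposure lasted 16 hr at 37 C and 5% CO2, followed by ONE-Glo luciferase detection.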
Background: In qHTS, concentration-response curves come from the screen itself.

Test [2] is described as follows: qHTS assay for small molecule agonists of the antioxidant response element (ARE) signaling pathway measured by Nrf2-dependant transcriptional activity - cell viability counter screen (AID 720653; active = well fitted curve in the direction sought with a large enough effect in the repeat runs; an effect the other way counts as inactive or inconclusive; also: % is scaled to controls: 0 for no effect and ±100 for the full control effect). As to conditions: ARE-bla HepG2 viability, CellTiter-Glo ATP luminescence, 16 h; max response: stronger effect = lower value. In outline:
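ARE-bla HepG2 cells treated with compounds for 16 h at 37C; this counter screen measures viability as intracellular ATP by CellTiter-Glo luminescence after 30 min at room temperature.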

Test [3] can be described thus: qHTS Assay for Identifying Gametocytocidal Compounds (AID 743244). Also: potency is read from the fitted curve at half-maximal effect.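 As to max response: % is scaled to controls: 0 for no effect and ±100 for the full control effect; actives lower the fluorescent signal which means gametocytes are killed.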 To be noted: P. falciparum 3D7 stage III-V gametocytes, alamarBlue, 72 h; max response: stronger effect = lower value. The procedure, abridged:
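Using 20,000 stage III–V 3D7 gametocytes per well, compounds were incubated 72 h under 37 °C/5% CO2. Viability was then assessed by 24 h alamarBlue reduction, measured fluorometrically at 525/598 nm.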

Test [4] is described as follows: qHTS assay for small molecule antagonists of the retinoid-related orphan receptor gamma (ROR-gamma) signaling pathway - cell viability counter screen (AID 720652; active = well fitted curve in the direction sought with a large enough effect in the repeat runs; an effect the other way counts as inactive or inconclusive;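 also: compound exposure lasted 16 hr before ATP read; % is scaled to controls: 0 for no effect and ±100 for the full control effect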). As to conditions: RORgamma reporter cell line viability counter screen; series mostly up to 92.2 µM. The procedure, abridged: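 Cytotoxicity is quantified via intracellular ATP (CellTiter-Glo luminescence) in doxycycline-induced CHO ROR response element-luciferase reporter cells treated with compound for 16 hr at 37 C, 5% CO2.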

Test [5] can be described thus: qHTS for compounds that reverse cellular toxicity of Amyloid beta (A-beta) peptide in yeast: LOPAC Validation Assay (AID 720559).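 Also: plate controls were DMSO for no effect and equimolar ferric chloride plus clioquinol rescue for full effect.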 As to conditions: yeast expressing A-beta; series mostly up to 46.1 µM. In outline:
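Here, A-beta-toxic yeast grow with test compounds at 30 C for 48 hr before optical density at 600 nm is recorded; data are normalized against DMSO and the FeCl3-clioquinol control.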

Test [6] is described as follows: qHTS for Activators of Parkin Expression: LOPAC Validation Assay (NLuc Reporter) (AID 720572). As to conditions: Parkin promoter NanoLuc reporter cells, luminescence, percent of positive control, DMSO as zero; series mostly up to 46.1 µM. In outline: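 Neuronal cells with a Parkin promoter-driven FLuc/NLuc coincidence reporter were treated 24 h at 37 C in 7-point dose response (LOPAC). NLuc luminescence read after FLuc; signals normalized to DMSO and positive control (100%).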

The nature of test [7]: qHTS for Activators of Parkin Expression: LOPAC Validation Assay (FLuc Reporter) (AID 720573). To be noted: Cell line, PRKN promoter firefly luciferase reporter, vehicle wells = 0, positive control = 100%; series mostly up to 46.1 µM. The procedure, abridged: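 Readout is FLuc luminescence from neuronal reporter cells (Parkin promoter, FLuc plus NLuc) after 24 h compound exposure in dose response. Values normalized to neutral DMSO and positive-control compounds.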

Test [8] concerns the target T1, Hexokinase-4 (Homo sapiens) + Glucokinase regulatory protein (Homo sapiens) (UniProt P35557+Q14397). Nature of the test: qHTS assay for inhibitors of recombinant human GCK-GKRP interaction: Diaphorase-coupled assay (AID 743205). To be noted: G6PDH/diaphorase resorufin fluorescence; series mostly up to 57.5 µM. In outline:
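Signal derives from resorufin generated by diaphorase, linked to GCK turnover of glucose (5 mM) and ATP (0.4 mM). Enzyme complex was added after a 20-minute compound preincubation and monitored for 30 minutes.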

Test [9] addresses T1, Hexokinase-4 (Homo sapiens) + Glucokinase regulatory protein (Homo sapiens). Description: qHTS assay for inhibitors of recombinant human GCK-GKRP interaction: ADP-Glo assay (AID 743206).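 Also: plate controls were DMSO plus enzyme for no effect and no enzyme for full effect.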 As to conditions: ADP-Glo luminescence, 60 min, 0% = vehicle-only wells with enzyme present; series mostly up to 76.9 µM. The procedure, abridged:
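GST-GCK and FLAG-GKRP (15 nM each in the dispensed mix, with 2 uM S6P) react with 0.4 mM ATP and 5 mM glucose (final) in Hepes pH 7.6 for 60 min at room temperature. ADP is measured by ADP-Glo luminescence.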

Test [10] has the same target. Description: qHTS assay for inhibitors of recombinant human GCK-GKRP interaction: HTRF assay (AID 743207).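 Also: 0% = DMSO with GCK present and -100% = DMSO wells lacking GCK.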 As to conditions: recombinant GCK-GKRP HTRF binding, 60 min, with sorbitol-6-phosphate; series mostly up to 57.5 µM. The procedure, abridged:
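Titration screening format: recombinant GST-GCK and FLAG-GKRP at 5 nM, S6P at 2 uM, labelled anti-tag antibodies, 60 min at RT, dual-wavelength HTRF readout.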

T1 sequence (P35557 whole entry, looked up): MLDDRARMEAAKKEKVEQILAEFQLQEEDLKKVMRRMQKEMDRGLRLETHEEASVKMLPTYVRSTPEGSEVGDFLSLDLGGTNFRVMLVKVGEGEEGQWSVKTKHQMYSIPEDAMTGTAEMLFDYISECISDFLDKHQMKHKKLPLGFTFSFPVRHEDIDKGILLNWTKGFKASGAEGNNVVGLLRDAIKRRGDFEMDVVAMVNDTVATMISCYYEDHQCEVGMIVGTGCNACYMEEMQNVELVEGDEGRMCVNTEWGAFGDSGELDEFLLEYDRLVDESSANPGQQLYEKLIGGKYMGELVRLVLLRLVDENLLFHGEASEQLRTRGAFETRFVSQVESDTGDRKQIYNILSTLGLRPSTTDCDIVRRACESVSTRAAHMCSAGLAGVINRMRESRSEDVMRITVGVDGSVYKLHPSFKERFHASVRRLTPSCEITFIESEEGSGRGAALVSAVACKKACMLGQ
T1 sequence (Q14397 whole entry, looked up): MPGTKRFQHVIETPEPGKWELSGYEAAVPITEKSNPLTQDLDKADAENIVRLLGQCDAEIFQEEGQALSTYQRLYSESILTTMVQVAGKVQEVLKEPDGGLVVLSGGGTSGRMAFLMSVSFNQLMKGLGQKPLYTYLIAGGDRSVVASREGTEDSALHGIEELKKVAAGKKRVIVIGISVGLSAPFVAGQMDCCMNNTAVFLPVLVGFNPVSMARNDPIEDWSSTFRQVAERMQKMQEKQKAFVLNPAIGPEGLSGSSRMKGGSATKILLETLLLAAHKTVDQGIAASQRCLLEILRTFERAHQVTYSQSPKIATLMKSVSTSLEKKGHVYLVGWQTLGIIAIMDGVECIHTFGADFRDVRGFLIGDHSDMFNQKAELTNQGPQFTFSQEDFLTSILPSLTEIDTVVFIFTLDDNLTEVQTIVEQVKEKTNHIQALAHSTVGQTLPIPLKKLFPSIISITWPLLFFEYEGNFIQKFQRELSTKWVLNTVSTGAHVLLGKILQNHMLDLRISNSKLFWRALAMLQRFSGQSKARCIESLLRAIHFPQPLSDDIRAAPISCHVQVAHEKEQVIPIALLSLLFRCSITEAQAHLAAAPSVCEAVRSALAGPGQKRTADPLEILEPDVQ

`OCCOCCN1CCN(C(c2ccccc2)c2ccc(Cl)cc2)CC1` (stereo unspecified): the call in [1] was inactive. The max response was -5.74% in test [2] and -10.6% in test [3].
Regarding `O=C(Oc1ccccc1)c1ccccc1O`, the call in [1] and in test [4] was inactive. Also, the max response was -7.62% and 5.57% in [2]; 7.75% in test [3].
For `Clc1ccc2c(c1)N=C(N1CCNCC1)c1ccccc1N2`, the call in [5], in test [6], in [7], in [8], in test [9] and in [10] was inactive.
In the case of `Cc1cc(C(C)(C)C)c(O)c(C(C)(C)C)c1`, the compound was called inactive in test [1] and in test [4]. Moreover, the max response in test [2] was -5.59% and 4.89%; in test [3], -17.9%.
As to `CCCC(=O)c1cc(O)c(O)cc1O`, the compound was classed as inactive in test [1]. Besides, the figures for the max response in test [2] and in test [3] were -22.5% and 30.2%, respectively.
Regarding `CN(C)c1cc2c(Nc3ccc4c(cnn4Cc4ccccc4)c3)ncnc2cn1`, the result in [5], in test [8], in test [9] and in test [10] was inactive.
With `OCc1c[nH]c2ccccc12`, the compound was classed as inactive in [1] and in test [4]. The max response in test [2] is 3.93%.
With `CCCCC(CC)COC(=O)c1ccccc1C(=O)O` (stereo unspecified), the outcome in test [1] and in test [4] was inactive. In addition, the max response was 4.74% and -13.7% in test [2]; -17.7% in test [3].
`Brc1ccccc1-c1ccccc1`: the call in [1] and in test [4] was inactive. In addition, the max response is 3.59% in test [2] and -19.3% in [3].
Take `CC(C)(C)c1ccc(O)c(O)c1`: the compound was classed as inactive in [1]. In test [2], the max response is -2.01% and -13.6%.
`C[N+](C)(C)CCO`: the result in test [5], in test [6], in test [7], in test [8], in test [9] and in test [10] was inactive. In [3], the max response is 1.6% and 15%.
Consider `CC(C)N(CCC(=O)c1ccc2ccccc2c1)Cc1ccccc1`, for which the compound was called inactive in test [5], in test [6], in test [7], in test [8], in test [9] and in test [10].
Regarding `Cc1nn(-c2ccccc2)c(C)c1/C=N/N1CCN(Cc2ccccc2)CC1`, the compound was classed as inactive in test [5], in test [6], in test [7], in [8], in test [9] and in test [10]. Also, the max response in test [3] is 1.48%.
Consider `Cc1ccc(O)cc1`, for which the compound was classed as inactive in test [1] and in test [4]. Also, the max response was -5.41% in [2]; -13.3% and 9.92% in test [3].
For the compound `COC(=O)C1=CO[C@@H](O)[C@@H]2C(CO)=CC[C@H]12`, the call in [5], in [6], in test [7], in test [8], in test [9] and in test [10] was inactive. Also, the max response in test [3] was 18%.
`Nc1ncnc2n[nH]c(Nc3ccc(F)cc3)c12`: the compound was classed as inactive in test [5], in test [6], in test [7], in test [8], in test [9] and in test [10]. The max response in test [3] was 6.51%.
Turning to `CCCCCCCCCCCC[N+](C)(C)Cc1ccccc1`, in test [1], the outcome was inactive. For the same compound, the max response in test [2] is -5.65%. In addition, the Potency in test [3] is 5.01 µM (active).
In the case of `O=C(NO)c1ccccc1`, the compound was classed as inactive in [1] and in [4]. Moreover, the max response in test [2] is -9.7%; in [3] it was 14.9%.
`CCN(CC)CCOc1ccc(/C(=C(\Cl)c2ccccc2)c2ccccc2)cc1`: the compound was called inactive in test [1].
As for `C1=CC2C3C=CC(C3)C2C1` (stereo unspecified), the compound was called inactive in test [1] and in test [4]. Further, the max response in [2] was -2.11%; in [3] it was -11.9%.
Take `O=C1NC(=O)/C(=C/c2ccc3c(c2)OC(F)(F)O3)S1`: the compound was classed as inactive in test [5], in [6], in test [8], in test [9] and in test [10]. In test [3], the max response is -20.1%.
For `Brc1ccc([C@H]2CN3CCSC3=N2)cc1`, the call in [5], in test [6], in [7], in test [8], in test [9] and in test [10] was inactive. The max response in test [3] is 13.2%.
In the case of `CC(C)C(C)(C)C(C)(C)C(C)(C)S`, the compound was called inactive in test [1] and in test [4]. Besides, the max response was -4.36% and 4.23% in [2]; 40.1% in [3].
As for `COC(=O)c1c(Cl)c(Cl)c(C(=O)OC)c(Cl)c1Cl`, the result in test [1] was inactive. Also, the max response in [2] was -11.1%.
